This passage reports Potency, outcome and activity change, negative = cytotoxicity results from PubChem BioAssay (NCATS).

The nature of test [1]: P-glycoprotein substrates identified in KB-3-1 adenocarcinoma cell line, qHTS therapeutic library screen (AID 1346986). Further: nearly all actives have a fitted effect of over 60% in size.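 Further: potency is for cytotoxicity meaning loss of cell viability.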 Put shortly:
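Resistance attributable to P-gp was assessed by comparing AC50 in KB-8-5-11 with parental KB-3-1 and by tariquidar reversal. Cells were exposed 72 h and viability read by CellTiter-Glo.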
In general terms: qHTS replaces the single test concentration by a dilution series.

The nature of test [2]: P-glycoprotein substrates identified in KB-8-5-11 adenocarcinoma cell line, qHTS therapeutic library screen (AID 1346987). Further: nearly all actives have a fitted effect of over 65% in size. On activity change, negative = cytotoxicity: series mostly up to about 44 µM; on the % scale 0 is the no-effect control and ±100 the full control effect. Put shortly: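 Steps: plate 500 KB-8-5-11 cells/well in DMEM + 10% FCS (colchicine removed); pin compounds in dose-response; incubate 72 h, 37 degree C, 5% CO2; add CellTiter-Glo, 5 min; read luminescence.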

The structures appear in SMILES notation. Results filed as inconclusive are left out. Values without a mark were called inactive. Calls of active or inactive are those of the source. The call rests on the fitted dose curve; in most records, active means well fitted curve in the direction sought with a large enough effect; inconclusive means small, poorly fitted or top-dose-only effect, or another doubt; inactive means no such curve, though single readings can be large; an effect the other way counts as inactive or inconclusive.
Potency means the concentration at half of the fitted maximal effect.

Take `CCN1CCC[C@@H]1CNC(=O)c1ccc2c(c1)NC(=O)c1cccc(C)c1S2`: the Potency result in test [1] and in test [2] was “inactive” in each case.

For the molecule `O=C(Nc1ccccc1C(=O)Nc1ccc(CCO)cc1)c1ccc([N+](=O)[O-])cc1`, the Potency entry in test [1] and in test [2] was “inactive” in each case.

Regarding `O=C(Cc1c(F)cccc1F)Nc1cc(OCc2ccc(Cl)cc2)ccn1`, the Potency result in test [1] and in test [2] was “inactive” throughout.

In the case of `CO[C@H]1O[C@@H]2O[C@@]3(C)CCC4[C@H](C)CCC([C@H]1C)[C@]42OO3` (stereo not given in full), the Potency result in test [1] and in test [2] was “inactive” in each case.

Regarding `CC1(C)C2CCC(CO[C@@H]3O[C@H](CO[C@@H]4OC[C@](O)(CO)[C@H]4O)[C@@H](O)[C@H](O)[C@H]3O)C1C2` (stereo not given in full), the Potency result in test [1] and in test [2] was “inactive” each time.

On to `COC1=CC(=O)C=C(C)C12Oc1c(Cl)c(OC)cc(OC)c1C2=O` (stereo not given), for which the Potency result in test [1] and in test [2] was “inactive” throughout.

With `COc1ccc(-c2ccc3c(N4CCOCC4C)nc(N4CCOCC4C)nc3n2)cc1CO` (stereo not given), the Potency in test [1] and in test [2] was 0.0731 µM (active) throughout.

As for `Cn1ncnc1[C@@H]1c2n[nH]c(=O)c3cc(F)cc(c23)N[C@H]1c1ccc(F)cc1`, the Potency result in test [1] and in test [2] was “inactive” in each case.

`COc1cc(OC)c2c(=O)[nH]c(-c3cc(C)c(OCCO)c(C)c3)nc2c1`: the Potency entry in test [1] and in test [2] was “inactive” each time.

Regarding `CCC/C=C/C(=O)O[C@H]1CC(C)(C)CC2[C@@]13[C@H](O)C[C@]1(C)[C@@]2(CCC2[C@@]4(C)CC[C@H](O[C@@H]5O[C@H](C(=O)O)[C@@H](O)[C@H](O[C@@H]6O[C@H](CO)[C@H](O)[C@H](O)[C@H]6O[C@@H]6O[C@@H](C)[C@H](O)[C@@H](O)[C@H]6O[C@@H]6OC[C@](O)(CO)[C@H]6O)[C@H]5O[C@@H]5O[C@H](CO)[C@H](O)[C@H](O)[C@H]5O)C(C)(C)C4CC[C@]21C)O[C@H]3O` (stereo not given in full), the outcome in test [1] and in test [2] was “inactive [at 9.29 µM]” each time.

Turning to `CN1CCN(c2ccc(-c3cccc(CN4CCOCC4)c3)cc2NC(=O)c2c[nH]c(=O)cc2C(F)(F)F)CC1`, the Potency entry in test [1] and in test [2] was “inactive” throughout.

Turning to `CC(CCC1(O)OC2CC3C4CC=C5C[C@@H](O[C@@H]6O[C@H](CO)[C@@H](O[C@@H]7O[C@@H](C)[C@H](O)[C@@H](O)[C@H]7O)[C@H](O)[C@H]6O[C@@H]6O[C@@H](C)[C@H](O)[C@@H](O)[C@H]6O)CC[C@]5(C)C4CC[C@]3(C)[C@@]2(O)[C@@H]1C)CO[C@@H]1O[C@H](CO)[C@@H](O)[C@H](O)[C@H]1O` (stereo not given in full), in test [1], the outcome is “inactive [at 9.29 µM]”. In test [2], the activity change, negative = cytotoxicity is -2.5% [at 9.29 µM].

For `CC1(C)CC[C@]23CO[C@@]4(CCC5[C@@]6(C)CC[C@H](O[C@@H]7OC[C@H](O[C@@H]8O[C@H](CO)[C@@H](O)[C@H](O)[C@H]8O[C@@H]8OC[C@@H](O)[C@H](O)[C@H]8O)[C@H](O)[C@H]7O)[C@@](C)(CO)C6CC[C@@]5(C)[C@]4(C)CC2=O)[C@@H]3C1` (stereo not given in full), the outcome in test [1] was “inactive [at 9.29 µM]”. Also, the activity change, negative = cytotoxicity in test [2] was -22.9% [at 9.29 µM].

As for `CC(=O)O[C@H]1[C@H](O)C[C@@]2(C)C(CC[C@]3(C)C2CC=C2C4CC(C)(C)CC[C@]4(C(=O)O)CC[C@]23C)C1(C)C` (stereo not given in full), the Potency result in test [2] was “inactive”.

`C=CC(=O)N1CCC(Oc2cc3c(Nc4ccc(Cl)c(Cl)c4F)ncnc3cc2OC)CC1`: the Potency is 13 µM (active) in test [1] and 11.6 µM (active) in test [2].

`C=C1C(OC2OC(CO)C(O)C(O)C2O)CC2C(C)(C)C(O)CCC2(C)C1CC/C(C)=C\COC(=O)CC(=O)O` (stereo not given): the Potency entry in test [1] and in test [2] was “inactive” in each case.

`CCC(C)C1NC(=O)C(Cc2ccccc2)NC(=O)C(CCCCCC(=O)C(O)CO)NC(=O)C2CCCCN2C1=O` (stereo not given): the Potency result in test [1] and in test [2] was “inactive” in each case.

For `CNc1nc(Nc2ccc(C(=O)N3CCOCC3)cc2OC)nc2[nH]cc(Cl)c12`, the figures for the Potency in test [1] and in test [2] were 7.31 µM (active) and 5.8 µM (active), respectively.

In the case of `C/C=C(/C=C(C)/C=C/C=C/C=C(\C)C(=O)C12OC1C(O)(CCO)NC2=O)C(=O)OC` (stereo not given), the Potency entry in test [1] and in test [2] was “inactive” in each case.

As to `CC#CCn1c(N2CCCC(N)C2)nc2c1c(=O)n(Cc1nc(C)c3ccccc3n1)c(=O)n2C` (stereo not given), the Potency result in test [1] and in test [2] was “inactive” in each case.

Turning to `COc1ccc(S(=O)(=O)N2CCC[C@H]2C(=O)Nc2cc(C)cc(C)c2)cc1`, the Potency result in test [1] and in test [2] was “inactive” in each case.

On to `C[C@H](Nc1cc2c(-c3ccc4c(c3)OCO4)noc2cn1)c1ccccc1`, for which the Potency entry in test [1] and in test [2] was “inactive” each time.

Take `COc1cccc(CN(C(=O)CC(C)(C)C)[C@H]2C[C@H](C(=O)N3CCNCC3)N(Cc3ccc4c(c3)OCO4)C2)c1`: the Potency entry in test [1] and in test [2] was “inactive” throughout.

On to `C=C1[C@H]2CC[C@H](C(=O)O)[C@@]23CC[C@H](C3)C1(C)C`, for which the Potency entry in test [1] and in test [2] was “inactive” in each case.

With `CN(C)c1ccc(NC(=O)NS(=O)(=O)c2ccc(Cl)cc2)cc1`, the Potency entry in test [1] and in test [2] was “inactive” each time.

In the case of `Nc1nc(OCc2cc(Br)cs2)c2[nH]cnc2n1`, the Potency result in test [1] and in test [2] was “inactive” each time.

As to `CC(=O)Nc1nc(C)c(-c2nc(N3CCCC(O)C3)no2)s1` (stereo not given), the Potency in test [1] is 13 µM (active); in test [2] it was 18.4 µM (active).

For `Cc1cn2cc(C(=O)N(C)CCO)cc(NC3CCOc4cccc(C)c43)c2n1` (stereo not given), the Potency result in test [1] and in test [2] was “inactive” each time.
